Experimental data reported in PubChem BioAssay (NCI).
About 79,000 compounds went through this panel and 15% of them were active in at least one assay; those are over-represented in the sample as a whole. Calls of active or inactive are those of the source. Rule as the data show it: active = growth inhibition above about 70%; inactive = the rest.

Tests used:
[1] = NCI Yeast Anticancer Drug Screen. Data for the rad52 strain (AID 147);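 also: 0% = growth of vehicle-treated control cultures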; conditions: S. cerevisiae rad52 mutant growth inhibition, stronger effect = higher value
In short: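 Measured: yeast growth inhibition. System: strain with a defined DNA damage repair alteration. Reference: vehicle-treated control cultures.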

[2] = NCI Yeast Anticancer Drug Screen. Data for the wt1 strain (AID 149);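 also: 0% = growth of vehicle-treated wt1 cultures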; conditions: S. cerevisiae wt1 strain (SPY 50644) growth inhibition, stronger effect = higher value
In short: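 Growth inhibition read against vehicle controls after compound exposure of the wt1 yeast strain.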

[3] = NCI Yeast Anticancer Drug Screen. Data for the rad50EPP+ strain (AID 151);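 also: 0% = growth of vehicle-treated control cultures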; conditions: S. cerevisiae rad50 mutant strain, stronger effect = higher value
In short: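 One strain with a rad50 alteration (rad50EPP+) was compound-treated, its growth then compared to that of vehicle controls.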

[4] = NCI Yeast Anticancer Drug Screen. Data for the mgt1 strain (AID 153); conditions: S. cerevisiae mgt1 mutant growth inhibition, stronger effect = higher value
In short: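 After exposure of the mgt1 yeast mutant to compound, growth was measured and reported as inhibition compared with vehicle controls.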

[5] = NCI Yeast Anticancer Drug Screen. Data for the rad50 strain (AID 155);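 also: 0% = growth of vehicle-only cultures of the same strain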; conditions: S. cerevisiae rad50 strain growth inhibition, stronger effect = higher value
In short: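 Readout: growth inhibition relative to vehicle-treated cultures. Compound exposure was carried out in a genetically defined yeast strain deficient in DNA damage repair.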

[6] = NCI Yeast Anticancer Drug Screen. Data for the mec2-1 strain (AID 157); conditions: S. cerevisiae mec2-1 strain, stronger effect = higher value
In short: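 Test agents were screened against the mec2-1 yeast strain, with defined DNA repair or cell cycle alteration. Growth was scored as inhibition against vehicle-only controls.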

[7] = NCI Yeast Anticancer Drug Screen. Data for the rad14 strain (AID 159);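 also: 0% = growth of vehicle-treated control cultures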; conditions: S. cerevisiae rad14 strain growth inhibition, stronger effect = higher value
In short: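 Growth inhibition vs vehicle controls; genetically altered yeast strain (DNA damage repair defect) treated with test compounds.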

[8] = NCI Yeast Anticancer Drug Screen. Data for the sgs1 mgt1 strain (AID 161);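 also: 0% = growth of cultures given vehicle only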; conditions: S. cerevisiae sgs1 mgt1 strain, stronger effect = higher value
In short: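 Genetically altered yeast, compound exposure, growth inhibition relative to vehicle.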

[9] = NCI Yeast Anticancer Drug Screen. Data for the CLN2oe strain (AID 163);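 also: 0% = growth of vehicle-only control cultures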; conditions: S. cerevisiae CLN2oe strain, stronger effect = higher value
In short: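 Here, growth inhibition in a cell-cycle-altered yeast strain after compound exposure was quantified against vehicle control growth.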

[10] = NCI Yeast Anticancer Drug Screen. Data for the cln2 rad14 strain (AID 165);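 also: 0% = growth equal to vehicle treated cultures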; conditions: S. cerevisiae cln2 rad14 strain, stronger effect = higher value
In short: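 Growth of compound-exposed yeast (cln2 rad14 genotype) measured and expressed as inhibition relative to vehicle.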

[11] = NCI Yeast Anticancer Drug Screen. Data for the bub3 strain (AID 167); conditions: S. cerevisiae bub3 mutant strain, stronger effect = higher value
In short: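 Readout: yeast growth inhibition, expressed relative to vehicle-only wells. The test organism is a mutant strain from a panel with lesions in DNA repair or checkpoint genes.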

[12] = NCI Yeast Anticancer Drug Screen. Data for the wt2 strain (AID 169);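 also: 0% = growth of vehicle-treated yeast cultures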; conditions: S. cerevisiae wt2 strain growth inhibition, stronger effect = higher value
In short: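 Genetically defined yeast strains from a DNA-repair/cell-cycle panel were used. Compound-exposed yeast growth was measured, and the inhibition was calculated relative to vehicle treatment.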

[13] = NCI Yeast Anticancer Drug Screen. Data for the mlh1 strain (AID 171);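 also: 0% = growth of vehicle-treated control cultures of the same strain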; conditions: S. cerevisiae mlh1 strain growth inhibition, stronger effect = higher value
In short: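 Here the genetically defined yeast mutant is grown with each compound, and the extent to which its growth falls below that of vehicle-exposed cells is reported.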

[14] = NCI Yeast Anticancer Drug Screen. Data for the sgs1 strain (AID 173);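 also: 0% = growth of vehicle-only control cultures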; conditions: S. cerevisiae sgs1 mutant, stronger effect = higher value
In short: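 Relative growth inhibition, referenced to vehicle, was determined in a yeast strain with a defined alteration affecting DNA damage repair or cell cycle control after compound exposure.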

[15] = NCI Yeast Anticancer Drug Screen. Data for the mlh1 rad18 strain (AID 175); conditions: S. cerevisiae mlh1 rad18 strain growth inhibition, stronger effect = higher value
In short: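 In this whole-cell yeast screen, a strain with altered DNA damage repair is challenged with compound, and its growth is measured against matched vehicle-treated controls.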

[16] = NCI Yeast Anticancer Drug Screen. Data for the rad18 strain (AID 177); conditions: S. cerevisiae rad18 mutant growth inhibition, stronger effect = higher value
In short: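 Screen uses a yeast strain with a defined lesion in DNA damage repair; compound effect is read as loss of growth compared to untreated vehicle cultures.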

[17] = at 5.0 µM (retest, dose inferred, filed as 0.5)
[18] = at 50.0 µM (retest, dose inferred, filed as 5.0)

Measured: growth inhibition

C[S+](C)C1(c2ccccc2)C(=O)c2ccccc2C1=O
inactive: [1]; at 1.2 µM 8% | [1]; at 3.7 µM 11% | [1]; at 11.0 µM 20% | [1]; at 33.0 µM 35% | [2]; at 1.2 µM 1% | [2]; at 3.7 µM 2% | [2]; at 11.0 µM 1% | [2]; at 33.0 µM 3% | [2]; at 100.0 µM 12% | [3]; at 1.2 µM 1% | [3]; at 3.7 µM 3% | [3]; at 11.0 µM 9% | [3]; at 33.0 µM 36% | [4]; at 1.2 µM 2% | [4]; at 3.7 µM 1% | [4]; at 11.0 µM 4% | [4]; at 33.0 µM 3% | [4]; at 100.0 µM 36% | [5]; at 1.2 µM 1% | [5]; at 3.7 µM 7% | [5]; [17] 7% | [5]; at 11.0 µM 18% | [5]; at 33.0 µM 42% | [6]; at 1.2 µM 3% | [6]; at 3.7 µM 0% | [6]; [17] -9% | [6]; at 11.0 µM 0% | [6]; at 33.0 µM 11% | [6]; [18] 1% | [6]; at 50.0 µM -11.7% | [6]; at 100.0 µM 30% | [7]; at 1.2 µM 1% | [7]; at 3.7 µM 0% | [7]; at 11.0 µM 2% | [7]; at 33.0 µM 6% | [7]; at 100.0 µM 22% | [8]; [17] 6% | [8]; [18] 6% | [8]; at 50.0 µM 1.35% | [9]; at 1.2 µM 1% | [9]; at 3.7 µM 2% | [9]; at 11.0 µM 8% | [9]; at 33.0 µM 13% | [9]; at 100.0 µM 26% | [10]; [17] 6% | [10]; [18] 10% | [10]; at 50.0 µM 9.8% | [11]; at 1.2 µM 1% | [11]; at 3.7 µM 2% | [11]; [17] -7% | [11]; at 11.0 µM 2% | [11]; at 33.0 µM 8% | [11]; [18] 10% | [11]; at 50.0 µM 35.9% | [11]; at 100.0 µM 30% | [12]; at 1.2 µM 2% | [12]; at 3.7 µM -1% | [12]; at 11.0 µM 0% | [12]; at 33.0 µM 6% | [12]; at 100.0 µM 32% | [13]; at 1.2 µM 1% | [13]; at 3.7 µM -1% | [13]; at 11.0 µM 0% | [13]; at 33.0 µM 7% | [13]; at 100.0 µM 30% | [14]; at 1.2 µM -1% | [14]; at 3.7 µM -2% | [14]; at 11.0 µM -1% | [14]; at 33.0 µM 16% | [14]; at 100.0 µM 52% | [15]; [17] 10% | [15]; [18] 10% | [15]; at 50.0 µM 27.9% | [16]; at 1.2 µM 5% | [16]; at 3.7 µM 9% | [16]; at 11.0 µM 16% | [16]; at 33.0 µM 36% | [16]; at 100.0 µM 54%
active: [1]; at 100.0 µM 73% | [3]; at 100.0 µM 72% | [5]; [18] 76% | [5]; at 50.0 µM 77% | [5]; at 100.0 µM 72%
